A short description of test [1]: antimalarial activity against Dd2 strain (AID 2302;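 active = growth inhibition above 50% at the single 2 µM test dose, taken to imply half-maximal potency below 2 µM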;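 also: 0% = DMSO untreated growth and 100% = chloroquine plus artemisinin killed control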). The conditions noted are these: P. falciparum Dd2 in RBCs, LDH growth readout, 72 h; at 2 µM; hits give high values.
Test [2] in a line: HepG2 cytotoxicity, primary screen, cytotoxicity control for P. falciparum antimalarial project, cell-based, ATP luminescence (AID 2303;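 active = inhibition above 50%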;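 also: 0% = DMSO wells and 100% = digitonin-killed cells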). The conditions noted are these: HepG2 viability, 24-48 h, at 10 µM, hits give high values.
Test [3] addresses L-lactate dehydrogenase (Plasmodium falciparum (isolate CDC / Honduras)) (UniProt Q27743). The test can be described thus: PfLDH activity inhibition – cell lysate, 3D7 strain, counter-screen for P. falciparum growth inhibition project (AID 2304).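 Also: 0% = vehicle and 100% = reference inhibitor.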 The conditions noted are these: P. falciparum 3D7 crude extract, LDH APAD/NBT absorbance; at 2 µM; hits give high values. In general terms: The purpose of a counterscreen is to sort out artefacts and off-target activity.

A short description of test [4]: inhibition of 3D7 malaria parasite growth – strain 3D7 (AID 2306).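 Also: 0% = DMSO wells and 100% = chloroquine plus artemisinin control wells.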 The note with it: P. falciparum 3D7 erythrocytic growth, LDH absorbance, 72 h; at 2 µM; hits give high values.
In test [5] the target is Calcium-dependent protein kinase 1 (Plasmodium falciparum (isolate 3D7)) (UniProt P62344). The test can be described thus: PfCDPK1 kinase inhibitors, biochemical, TCAMS library (AID 1159585; cut-off not given, nearly all actives have IC50 up to about 0.98 µM;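 also: inhibitors leave more ATP so luminescence rises with inhibition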). The note with it: recombinant PfCDPK1, Kinase-Glo ATP depletion luminescence. On the technique in general: In Kinase-Glo more light means more ATP remaining.
In test [6] the target is Plasmodium falciparum protein kinase 6 (PK6, PF3D7_1337100) (UniProt Q8IDW1). The test can be described thus: PfPK6 kinase inhibitors, biochemical, TCAMS library (AID 1159586). The note with it: recombinant PfPK6, Kinase-Glo ATP depletion luminescence.
The target of test [7] is Protein kinase 7 (PK7), Plasmodium falciparum 3D7 (PF3D7_0213400) (UniProt Q7YTF7). The test can be described thus: inhibition of Plasmodium PK7 catalytic activity – biochemical, TCAMS antimalarial set, Kinase-Glo luminescence (AID 1159587). The note with it: recombinant PfPK7, Kinase-Glo ATP depletion luminescence.
Test [8] has as its target Calcium-dependent protein kinase 4 (Plasmodium falciparum (isolate 3D7)) (UniProt Q8IBS5). The test can be described thus: PfCDPK4 kinase inhibitors, biochemical, TCAMS library (AID 1159588; cut-off not given, nearly all actives have IC50 up to about 0.91 µM). The note with it: recombinant PfCDPK4, Kinase-Glo ATP depletion luminescence.

The record followed here is PubChem BioAssay.

A number with no mark means an inactive call. For some of these results: Measured potencies and affinities stand elsewhere. Activity calls are given as the source filed them. Unless noted, no rule for the calls is given here.

Protein kinase 7 (PK7), Plasmodium falciparum 3D7 (PF3D7_0213400), sequence (Q7YTF7 1-343): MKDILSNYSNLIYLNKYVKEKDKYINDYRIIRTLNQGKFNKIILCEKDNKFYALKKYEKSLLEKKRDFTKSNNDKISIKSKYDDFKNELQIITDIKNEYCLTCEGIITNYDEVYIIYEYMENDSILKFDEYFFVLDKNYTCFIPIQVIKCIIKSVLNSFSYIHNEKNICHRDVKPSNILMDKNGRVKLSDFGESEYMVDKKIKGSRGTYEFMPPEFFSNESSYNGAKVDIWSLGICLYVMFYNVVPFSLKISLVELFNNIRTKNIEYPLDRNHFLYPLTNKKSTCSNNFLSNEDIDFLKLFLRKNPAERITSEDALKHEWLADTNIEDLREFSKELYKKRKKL
Calcium-dependent protein kinase 4 (Plasmodium falciparum (isolate 3D7)), sequence (Q8IBS5 whole entry, looked up): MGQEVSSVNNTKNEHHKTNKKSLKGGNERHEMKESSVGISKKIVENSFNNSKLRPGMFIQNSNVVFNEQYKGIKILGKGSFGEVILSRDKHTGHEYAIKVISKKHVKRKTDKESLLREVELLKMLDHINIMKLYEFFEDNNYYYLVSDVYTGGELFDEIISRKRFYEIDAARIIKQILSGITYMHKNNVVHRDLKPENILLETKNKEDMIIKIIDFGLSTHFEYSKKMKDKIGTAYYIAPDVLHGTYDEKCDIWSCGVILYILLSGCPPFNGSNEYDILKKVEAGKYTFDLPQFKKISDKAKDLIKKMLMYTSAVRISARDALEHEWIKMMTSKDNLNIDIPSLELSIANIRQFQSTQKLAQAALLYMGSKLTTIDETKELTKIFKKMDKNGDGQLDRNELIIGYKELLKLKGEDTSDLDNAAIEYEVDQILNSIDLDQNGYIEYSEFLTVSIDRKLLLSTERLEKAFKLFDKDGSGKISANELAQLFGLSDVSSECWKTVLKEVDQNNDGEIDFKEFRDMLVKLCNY
L-lactate dehydrogenase (Plasmodium falciparum (isolate CDC / Honduras)), sequence (Q27743 whole entry, looked up): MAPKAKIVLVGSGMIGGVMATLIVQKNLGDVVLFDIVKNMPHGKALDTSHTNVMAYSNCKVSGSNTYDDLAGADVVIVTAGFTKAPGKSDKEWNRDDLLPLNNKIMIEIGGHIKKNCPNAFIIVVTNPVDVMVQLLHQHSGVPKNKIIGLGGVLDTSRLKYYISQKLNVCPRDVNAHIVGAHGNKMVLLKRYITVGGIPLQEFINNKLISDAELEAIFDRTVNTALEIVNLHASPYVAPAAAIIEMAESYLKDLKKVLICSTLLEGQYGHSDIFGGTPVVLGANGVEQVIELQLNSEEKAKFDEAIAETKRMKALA
Plasmodium falciparum protein kinase 6 (PK6, PF3D7_1337100), sequence (Q8IDW1 1-305): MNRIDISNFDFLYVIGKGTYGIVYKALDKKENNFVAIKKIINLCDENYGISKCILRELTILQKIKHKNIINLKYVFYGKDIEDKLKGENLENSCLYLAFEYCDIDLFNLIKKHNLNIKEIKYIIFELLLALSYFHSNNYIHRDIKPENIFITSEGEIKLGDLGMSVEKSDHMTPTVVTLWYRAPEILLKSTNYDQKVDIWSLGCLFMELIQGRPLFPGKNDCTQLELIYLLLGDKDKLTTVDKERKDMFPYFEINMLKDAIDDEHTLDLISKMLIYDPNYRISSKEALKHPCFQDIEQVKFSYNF
Calcium-dependent protein kinase 1 (Plasmodium falciparum (isolate 3D7)), sequence (P62344 whole entry, looked up): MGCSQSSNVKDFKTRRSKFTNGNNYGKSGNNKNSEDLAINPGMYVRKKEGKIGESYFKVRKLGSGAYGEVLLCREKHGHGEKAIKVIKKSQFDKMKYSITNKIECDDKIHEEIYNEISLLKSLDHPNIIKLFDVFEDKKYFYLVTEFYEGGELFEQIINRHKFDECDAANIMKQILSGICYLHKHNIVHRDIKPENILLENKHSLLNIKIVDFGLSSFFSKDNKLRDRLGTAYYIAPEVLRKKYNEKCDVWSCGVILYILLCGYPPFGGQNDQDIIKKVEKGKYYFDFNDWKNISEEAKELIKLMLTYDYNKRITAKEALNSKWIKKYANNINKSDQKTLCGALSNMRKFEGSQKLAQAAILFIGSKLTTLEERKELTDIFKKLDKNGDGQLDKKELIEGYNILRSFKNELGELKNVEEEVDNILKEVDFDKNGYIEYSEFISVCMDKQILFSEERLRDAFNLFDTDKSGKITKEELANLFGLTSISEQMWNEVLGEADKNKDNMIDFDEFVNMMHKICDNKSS

`COc1ccc(C(=O)N2CCN(c3ccc([N+](=O)[O-])c(NC4CC4)c3)CC2)cc1Br`: the results for the growth inhibition in test [1] and in test [4] were 68% (active) and 99% (active), respectively. The inhibition (in general, the drop in the measured response relative to a control, in per cent) in test [2] is 6%; in test [3] it was 5%. Further, the outcome in test [5], in test [6], in test [7] and in test [8] was inactive.
`COc1cc(NCC(O)CNc2cc(Cl)nc3ccccc23)nc2ccccc12` (stereo not given): the growth inhibition in test [1] and in test [4] was 99% (active) in each case. Further, the inhibition was 17% in test [2] and -2% in test [3]. Further, the result in test [5], in test [6], in test [7] and in test [8] was inactive.
For `NCc1ccc(-c2ccc3c(N)nccc3c2)cc1`, the growth inhibition is 92% (active) in test [1] and 100% (active) in test [4]. Besides, the inhibition is 28% in test [2] and 0% in test [3]. Moreover, the outcome in test [5], in test [6], in test [7] and in test [8] was inactive.
On to `CN1CCC(C(=O)Nc2ccc(-c3cccc(-c4nc5ccc(F)cc5[nH]4)c3)cc2)CC1`, for which the growth inhibition is 5% in test [1] and 101% (active) in test [4]. In addition, the inhibition was 19% in test [2] and 5% in test [3]. Moreover, the outcome in test [5], in test [6], in test [7] and in test [8] was inactive.
As for `CCC(C)(C)c1ccc(N2C(N)=NC(N)=NC2(C)C)cc1`, the growth inhibition is 4% in test [1] and 91% (active) in test [4]. Moreover, the inhibition in test [2] is 40%; in test [3], -1%. In addition, the outcome in test [5], in test [6], in test [7] and in test [8] was inactive.
On to `COc1ccc(CNCc2ccccc2)cc1-c1ccc(S(=O)(=O)NCCN2CCCC2)c(C)c1`, for which the growth inhibition is 50% (active) in test [1] and 99% (active) in test [4]. In addition, the inhibition was 33% in test [2] and 3% in test [3]. Also, the outcome in test [5], in test [6], in test [7] and in test [8] was inactive.
As to `CN1CCN(c2ccnc3ccc(NC(=O)Nc4ccc5c(c4)CCCC5=O)cc23)CC1`, the values for the growth inhibition in test [1] and in test [4] were 90% (active) and 101% (active), respectively. Further, the inhibition in test [2] was 8%; in test [3], 4%. In addition, the outcome in test [5], in test [6], in test [7] and in test [8] was inactive.
For the compound `CC(=O)Nc1ccc(OCCCN(Cc2ccccc2OC(F)(F)F)c2ccc(C(F)(F)F)c(C#N)c2)c(Cl)c1`, the growth inhibition is 80% (active) in test [1] and 91% (active) in test [4]. Also, the inhibition in test [2] was 5%; in test [3] it was 0%. For the same compound, the result in test [5], in test [6], in test [7] and in test [8] was inactive.
On to `CCOC(=O)c1ccc(NC(=O)Nc2cccc(-c3cccc(-c4nc5ccccc5[nH]4)c3)c2)cc1`, for which the growth inhibition in test [1] was 99% (active); in test [4] it was 100% (active). The inhibition was 76% (active) in test [2] and -3% in test [3]. Also, the result in test [5], in test [6], in test [7] and in test [8] was inactive.
With `CCS(=O)(=O)c1ccc(-c2cnc3[nH]cc(-c4ccc(N)cc4)c3c2)cc1`, the values for the growth inhibition in test [1] and in test [4] were 99% (active) and 92% (active), respectively. In addition, the inhibition in test [2] was 24%; in test [3] it was -5%. Besides, the outcome in test [5], in test [6], in test [7] and in test [8] was inactive.
`Cc1ccc(CN2CCN(c3cc4c(cc3Cl)CCN4C(=O)Cc3ccc(NC(=O)c4ccc(C(F)(F)F)cc4)cc3)CC2)cc1`: the growth inhibition in test [1] is -8%; in test [4], 88% (active). Moreover, the inhibition is 15% in test [2] and 4% in test [3]. The outcome in test [5], in test [6], in test [7] and in test [8] was inactive.
Consider `Cc1nn(CC(O)Cn2c3ccc(Br)cc3c3cc(Br)ccc32)c(C)c1Br` (stereo not given), for which the growth inhibition was 81% (active) in test [1] and 98% (active) in test [4]. The results for the inhibition in test [2] and in test [3] were 4% and 1%, respectively. For the same compound, the result in test [5], in test [6], in test [7] and in test [8] was inactive.
Turning to `COc1ccc(CN2CCCC(OC(c3ccc(F)cc3)c3ccc(F)cc3)C2)c(O)c1` (stereo not given), the values for the growth inhibition in test [1] and in test [4] were 99% (active) and 100% (active), respectively. The inhibition in test [2] is 16%; in test [3] it was 0%. Further, the result in test [5], in test [6], in test [7] and in test [8] was inactive.
As for `CCC[C@@H]([C@@H](CC1CCCCC1)C(=O)N[C@H](C(=O)Nc1nccs1)C(C)(C)SCCNC(=O)OCC)N(O)C=O`, the growth inhibition is 98% (active) in test [1] and 99% (active) in test [4]. Moreover, the inhibition in test [2] is 45%; in test [3], 0%. The outcome in test [5], in test [6], in test [7] and in test [8] was inactive.
Regarding `Cc1ccc(C(=O)Nc2ccc(C)c(OC3CCN(CCC(C)C)C3)c2)cc1` (stereo not given), the results for the growth inhibition in test [1] and in test [4] were 53% (active) and 99% (active), respectively. In addition, the inhibition in test [2] was 6%; in test [3] it was -13%. The result in test [5], in test [6], in test [7] and in test [8] was inactive.
For `O=S(=O)(c1c(Cl)cc(Cl)cc1Cl)N1CCCCC(c2ccc(Cl)cc2)=N1`, the growth inhibition is 93% (active) in test [1] and 95% (active) in test [4]. Moreover, the inhibition in test [2] is 11%; in test [3], 3%. Moreover, the outcome in test [5], in test [6], in test [7] and in test [8] was inactive.
Consider `O=S(=O)(NCCN1CCCC1)c1cccc(-c2ccc(CNCc3ccsc3)cc2)c1`, for which the growth inhibition in test [1] is 31%; in test [4], 101% (active). Moreover, the inhibition was 33% in test [2] and 6% in test [3]. For the same compound, the outcome in test [5], in test [6], in test [7] and in test [8] was inactive.
For the compound `CCCNC(=O)c1cncc(-c2cccc(CNC3Cc4ccccc4C3)c2)c1`, the growth inhibition in test [1] is 2%; in test [4] it was 100% (active). The inhibition in test [2] is -2%; in test [3], -3%. The outcome in test [5], in test [6], in test [7] and in test [8] was inactive.
`COc1ccc(NC(=O)/C=C/c2ccccc2Cl)cc1OCCN1CCC(N2CCN(C)CC2)CC1`: the results for the growth inhibition in test [1] and in test [4] were 49% and 102% (active), respectively. Besides, the figures for the inhibition in test [2] and in test [3] were 19% and 5%, respectively. Moreover, the outcome in test [5], in test [6], in test [7] and in test [8] was inactive.
Take `O=C(/C=C/c1ccc(Cl)c(Cl)c1)NCCCCN1CCCN(C(=O)Nc2cc(Cl)cc(Cl)c2)CC1`: the figures for the growth inhibition in test [1] and in test [4] were 1% and 97% (active), respectively. For the same compound, the inhibition was 21% in test [2] and 2% in test [3]. In addition, the result in test [5], in test [6], in test [7] and in test [8] was inactive.
